High-throughput results from PubChem BioAssay.
KB-V1 MDR tox: qHTS assay for MDR1-selective chemotherapeutics: Primary screen using the drug-selected MDR subline cells KB-V1 | hit rate 3.4% among 400,000 | Potency, µM (top dose mostly 46.1 µM), most hits filed as cytotoxic | KB-V1 MDR cells viability, CellTiter-Glo, 72 h; further: nearly all actives have a fitted effect of over 60% in size
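Cytotoxicity toward P-gp-expressing KB-V1 cells was determined as loss of CellTiter-Glo luminescence after 72 h at 37 degrees C. Compounds were tested in quantitative HTS format across a concentration range, with curves fitted to normalized data.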
MCF10A rereplic: A quantitative high throughput screen for small molecules that induce DNA re-replication in MCF 10a normal breast cells | MCF 10A DNA re-replication, Hoechst nuclear intensity, 48 h | Potency, µM (top dose mostly 46.1 µM), hits mostly activators | hit rate 2.9% among 350,000; further: nearly all actives have a fitted effect of over 50% in size
ELG1 repair inh: qHTS screen for small molecules that inhibit ELG1-dependent DNA repair in human embryonic kidney (HEK293T) cells expressing luciferase-tagged ELG1 | HEK293T ELG1-luciferase reporter, luminescence, 16 h; DNA damage induced by 5-fluorouridine | Potency, µM (doses to about 46.1 µM), actives largely listed as inhibitors | hit rate 2.3% among 330,000 | AID 504467, 2011; further: nearly all actives have a fitted effect of over 55% in size
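Luminescence from the luciferase reporter, measured 30 min after ONE-Glo reagent at room temperature, was the read-out. Beforehand, 2,000 cells per well were exposed for 16 hr at 37 °C to 5-fluorouridine together with compound or vehicle.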
KB-3-1 cytotox: qHTS assay for MDR1-selective chemotherapeutics: Primary screen using the parental adenocarcinoma cell KB-3-1 | Potency, µM (series often up to 46.1 µM), usual class: cytotoxic | hit rate 1.4% among 400,000 | KB-3-1 viability, CellTiter-Glo ATP luminescence, 72 h; further: nearly all actives have a fitted effect of over 60% in size
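Cytotoxicity in the drug-sensitive parental line KB-3-1 was scored as loss of CellTiter-Glo luminescence following 72 h incubation with compound. Values come from curve fitting of normalized concentration-response data.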
SW480 rerep: A quantitative high throughput screen for small molecules that induce DNA re-replication in SW480 colon adenocarcinoma cells; AID 624297, 2012; Potency, µM (series often up to 46.1 µM), most hits filed as activators; hit rate 1.8% among 340,000; SW480 DNA re-replication, Hoechst DNA content imaging, 48 h; further: nearly all actives have a fitted effect of over 55% in size
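First, 250 cells per well were seeded. Next, compound or vehicle (23 nL) was pinned in, plates sat 48 hr at 37 C. Finally Hoechst was added for 40 min before fluorescence scanning.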
Of the large screens only hits and unclear results are named; the others gave an inactive call; ! = not confirmed by another sample. A selection: hits, their analogues and other compounds. The true share with any hit is near 8.2%. The call rests on the fitted dose curve; in most records, active means well fitted curve in the direction sought with a large enough effect; inconclusive means small, poorly fitted or top-dose-only effect, or another doubt; inactive means no such curve, though single readings can be large; an effect the other way counts as inactive or inconclusive.

Cc1ccc(/C=N/NC(=O)COc2ccc(Cl)c(C)c2)o1	ELG1 repair inh inconclusive
CCOc1cccc2sc(Nc3nc4ccc(NC(C)=O)cc4s3)nc12	KB-V1 MDR tox inconclusive, MCF10A rereplic 3.7µM, ELG1 repair inh inconclusive, KB-3-1 cytotox 12µM, SW480 rerep 4.1µM
CCCCCCCC[n+]1c(C)n(-c2ccccc2)c2ccc(NC(C)=O)cc21	ELG1 repair inh inconclusive, KB-3-1 cytotox 4.61µM
CCOc1ccc(NC(=O)c2oc3ccccc3c2NC(=O)C2CCCCC2)cc1	KB-V1 MDR tox inconclusive (no result: MCF10A rereplic, ELG1 repair inh, SW480 rerep)
O=c1[nH]cnc2n[nH]nc12	KB-V1 MDR tox inconclusive, KB-3-1 cytotox 1.46µM (no result: MCF10A rereplic, ELG1 repair inh, SW480 rerep)
Cc1ccc(N2CCN(S(=O)(=O)c3ccc4c(c3)CC(=O)N4)CC2)cc1	none (no result: MCF10A rereplic, ELG1 repair inh, SW480 rerep)
C=CS(=O)(=O)N(Cc1ccccc1Br)[C@H](CO)CC(C)C	KB-V1 MDR tox inconclusive, KB-3-1 cytotox 23.1µM!, SW480 rerep inconclusive (no result: ELG1 repair inh)
CCCCCCC(=O)Nc1cc2nc3c(nc2cc1C)c(=O)n(C)c(=O)n3C	none (no result: MCF10A rereplic, ELG1 repair inh, SW480 rerep)
CCN(CC)CCCN(C(=O)c1cccs1)c1nc(-c2ccc(OC)cc2)cs1	KB-V1 MDR tox 8.2µM, MCF10A rereplic inconclusive, KB-3-1 cytotox inconclusive, SW480 rerep 18.4µM
CC(C)C[C@@H](CO)N(Cc1ccccc1)S(=O)(=O)N(Cc1ccccc1)[C@@H](CO)CC(C)C	KB-V1 MDR tox inconclusive, MCF10A rereplic inconclusive, ELG1 repair inh inconclusive, KB-3-1 cytotox 23.1µM!
COc1ccccc1CNC(=O)Cn1c(=O)ccc2cc(S(=O)(=O)N3CCC(C)CC3)ccc21	none (no result: MCF10A rereplic, ELG1 repair inh, SW480 rerep)
COc1cc(C(=O)NC2CCN(C)CC2)ccc1Nc1ncc2c(n1)N(C1CCCC1)CCC(=O)N2C(C)C	MCF10A rereplic inconclusive, KB-3-1 cytotox inconclusive (no result: ELG1 repair inh)
COc1ccc(CN2CC[C@H]3C=CC[C@@H](C(=O)NC4CCCCC4)[C@H]3C2=O)cc1OC	none (no result: MCF10A rereplic, ELG1 repair inh, SW480 rerep)
Cc1ccc(Cl)cc1NC(=O)c1cccc(OC(F)F)c1	KB-V1 MDR tox 18µM
CN(C)c1ccc(/C=C/c2ccnc3c2ccc2c(/C=C/c4ccc(N(C)C)cc4)ccnc23)cc1	KB-3-1 cytotox inconclusive (no result: MCF10A rereplic, ELG1 repair inh, SW480 rerep)
CCOc1cc(C#N)c(NC(=O)c2cccnc2Cl)cc1OCC	none
CCCC(=O)O[C@]1(C(=O)CCl)[C@@H](C)C[C@H]2[C@@H]3CCC4=CC(=O)C=C[C@]4(C)[C@@]3(F)C(=O)C[C@@]21C	KB-V1 MDR tox 13µM, MCF10A rereplic inconclusive
COc1ccc(C(=O)Nc2ccc(C3=NNC(=O)CC3C)cc2NC(=O)c2ccc(OC)cc2)cc1 (stereo unspecified)	KB-V1 MDR tox inconclusive, ELG1 repair inh 16µM, SW480 rerep inconclusive
CC(C)(CNC(=O)c1cccc(S(=O)(=O)Nc2ccc(SC(F)F)cc2)c1)N1CCOCC1	KB-V1 MDR tox inconclusive (no result: ELG1 repair inh)
CN(C)S(=O)(=O)c1cccc(NC(=O)CCc2nc3sc4c(c3c(=O)[nH]2)CCCC4)c1	KB-V1 MDR tox inconclusive, ELG1 repair inh 11µM
CCc1ccc(Nc2ncc3c(n2)CC(c2ccc(OC)cc2)CC3=O)cc1 (stereo unspecified)	MCF10A rereplic 18µM, KB-3-1 cytotox inconclusive, SW480 rerep 21µM
O=C1NN(c2ccccc2)C(=O)/C1=C/c1ccc(Sc2ccc(Cl)cc2)o1	MCF10A rereplic 4.6µM
CNS(=O)(=O)c1cccc(C(=O)OCC(=O)Nc2ccc(OC)cc2[N+](=O)[O-])c1	none
O=C(Cn1cnc2c(nnn2Cc2ccc(F)cc2)c1=O)NCc1ccc(F)cc1	MCF10A rereplic inconclusive, KB-3-1 cytotox inconclusive
CCC12CCC3c4ccc(O)cc4CCC3C1CC(O)C2O (stereo unspecified)	MCF10A rereplic 18µM, SW480 rerep inconclusive (no result: ELG1 repair inh)
O=C(c1cnc(Cl)c(Cl)c1)N1CCN(S(=O)(=O)c2cccs2)CC1	none (no result: MCF10A rereplic, ELG1 repair inh, SW480 rerep)
C/C(=N/NC(=O)CNC(=O)COc1cccc(C)c1)c1ccc(Cl)cc1	none
CN(C1CCCCC1)S(=O)(=O)c1ccc(C(=O)N2CCN(c3nc4ccccc4s3)CC2)cc1	KB-V1 MDR tox 2.6µM, ELG1 repair inh 9.2µM
N#Cc1nc(-c2ccc(OCc3ccc(Cl)cc3)cc2)oc1N1CCCCCC1	none (no result: MCF10A rereplic, ELG1 repair inh, SW480 rerep)
COc1ccc(CNC(=O)Cn2nc(C)c3c(C)n(-c4ccc(C)cc4)nc3c2=O)cc1OC	ELG1 repair inh 21µM
Cc1cccc(-c2cc(C(=O)NCc3ccccn3)c3ccccc3n2)c1	KB-V1 MDR tox 5.8µM, ELG1 repair inh 16.4µM
CS(=O)(=O)Nc1ccccc1-c1cccc2nccn12	none (no result: MCF10A rereplic, ELG1 repair inh, SW480 rerep)
CCc1nc(SCC(=O)Nc2nc3c(s2)CCCC3)c2ccccc2n1	ELG1 repair inh inconclusive, KB-3-1 cytotox inconclusive, SW480 rerep inconclusive
COc1cc(Br)c(/C=C/c2ccc3cccc(O)c3n2)cc1OC	ELG1 repair inh inconclusive
CN(Cc1ccc(Cl)cc1Cl)C(=O)CNC(=O)c1ccco1	none
CNC(=O)c1nnsc1S(=O)(=O)c1ccc(Cl)cc1	MCF10A rereplic 1.46µM, ELG1 repair inh inconclusive, KB-3-1 cytotox inconclusive, SW480 rerep 1.03µM
O=C(CCS(=O)(=O)c1ccc(F)cc1)Nc1nnc(-c2ccc(F)cc2)o1	MCF10A rereplic inconclusive, SW480 rerep inconclusive
COC(=O)c1sccc1NC(=O)CSc1ccccc1NS(=O)(=O)c1ccc(F)cc1	KB-V1 MDR tox inconclusive, MCF10A rereplic inconclusive
Clc1ccc(-c2csc3ncnc(NCCN4CCOCC4)c23)cc1	KB-V1 MDR tox inconclusive, MCF10A rereplic inconclusive, ELG1 repair inh 18µM
Cc1ccn2c(c1)nc(=O)c1cc(S(=O)(=O)N3CCCCC3)ccc12	KB-V1 MDR tox inconclusive
O=C(Nc1ccc(O)cc1)c1cc2n(n1)C(C(F)(F)F)CC(c1ccco1)N2 (stereo unspecified)	KB-V1 MDR tox inconclusive, MCF10A rereplic inconclusive, KB-3-1 cytotox 10.3µM, SW480 rerep inconclusive
Nc1nc2c(nnn2C2CC(O)C(CO)O2)c(=O)[nH]1 (stereo unspecified)	KB-V1 MDR tox 1.3µM, KB-3-1 cytotox 2.3µM (no result: MCF10A rereplic, ELG1 repair inh, SW480 rerep)
CSc1nnc(-c2sccc2OCc2ccc(C)cc2)n1C	KB-V1 MDR tox 18µM, MCF10A rereplic inconclusive, KB-3-1 cytotox inconclusive, SW480 rerep inconclusive
CCS(=O)(=O)N1CCC(C(=O)Oc2ccc(C(=O)OC)cc2)CC1	none
CN1/C(=C\C=C(/C#N)C(=O)Nc2ccccc2F)C(C)(C)c2ccccc21	MCF10A rereplic inconclusive
CCN(CC)c1ccc(NC(=O)c2ccc3c(c2)c(C)c(C)n3C)cc1	KB-V1 MDR tox 16.4µM, MCF10A rereplic inconclusive, ELG1 repair inh inconclusive, KB-3-1 cytotox 23.1µM, SW480 rerep inconclusive
